{
  "source": "PubChem BioAssay AID588382",
  "about": "(National Center for Advancing Translational Sciences (NCATS), 2011)",
  "note": "Out of some 1,300 compounds screened, about 150 (12%) were called active. Another 30% or so got no clear call; they are omitted. Only a selection was taken, and actives are over-represented in it overall. Unmarked numbers belong to inactive results. The call rests on the fitted dose curve; in most records, active means well fitted cell-killing curve with a large enough effect; inconclusive means small, poorly fitted or top-dose-only effect, or effect the other way; inactive means flat fitted curve, though single readings scatter. On the % scale 0 is the no-effect control and ±100 the full control effect; potency means the concentration at half of the fitted maximal effect.",
  "data": [
    {"assay": "qHTS of small molecules that selectively kill Giardia lamblia: Hit Validation in HepG2 cytotox;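 further: compound exposure lasted overnight at 37 deg C; nearly all actives have a fitted effect of over 55% in size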;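 on activity change, negative = cytotoxicity: viability measured as cellular ATP by ATPLite luminescence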", "conditions": "cell viability; Potency: HepG2 cytotoxicity; series mostly up to 38.3 µM; activity change, negative = cytotoxicity: at the top concentration", "outline": "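Counterscreen cytotoxicity: ATPLite luminescence (15 min, room temperature) measured in HepG2 cells exposed overnight at 37 deg C to pin-transferred compound (23 nL) after overnight pre-incubation.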", "units": {"activity change, negative = cytotoxicity": "%"}, "values": [
      {"smiles": "Cc1ncc([N+](=O)[O-])n1CCOC(=O)Nc1ccc([N+](=O)[O-])cc1", "activity change, negative = cytotoxicity": 9.82},
      {"smiles": "CCCC(=O)NC(=S)NNC(=O)c1ccc([N+](=O)[O-])cc1", "activity change, negative = cytotoxicity": 0.795},
      {"smiles": "COc1ccc2c3n([n+]([O-])c2c1)CCN=C3c1ccc(Cl)cc1", "activity change, negative = cytotoxicity": 20.6},
      {"smiles": "COc1ccc(-n2nc([N+](=O)[O-])c(=NCCc3ccc(C)cc3)n2O)cc1", "activity change, negative = cytotoxicity": 0.151},
      {"smiles": "O=[N+]([O-])c1ccc(/C=N/Nc2nc(N3CCCC3)nc(N3CCCC3)n2)o1", "activity change, negative = cytotoxicity": 27.3},
      {"smiles": "CC(=O)N1CCN(c2ccc(NC(=O)c3ccc([N+](=O)[O-])o3)cc2Cl)CC1", "Potency": "9.27 µM (active)"},
      {"smiles": "O=C(Cc1ccc(Cl)cc1)Nc1ncc([N+](=O)[O-])s1", "activity change, negative = cytotoxicity": -20.5},
      {"smiles": "COc1cc(SC)ccc1C(=O)Nc1nc2ccccc2[nH]1", "Potency": "2.07 µM (active)"},
      {"smiles": "CCc1cccc(N=c2c([N+](=O)[O-])nn(-c3ccc4c(c3)OCCO4)n2O)c1", "activity change, negative = cytotoxicity": 4.33},
      {"smiles": "O=[n+]1c2c(n([O-])c3cc(Cl)ccc31)CCCC2", "activity change, negative = cytotoxicity": 5.34},
      {"smiles": "Cc1ccc(Nc2ccc([N+](=O)[O-])nc2[N+](=O)[O-])cc1", "activity change, negative = cytotoxicity": 12.6},
      {"smiles": "COc1cccc(CN=c2c([N+](=O)[O-])nn(-c3ccccc3C)n2O)c1", "activity change, negative = cytotoxicity": 8.23},
      {"smiles": "Cc1ccc(S(=O)(=O)N2CCN(C(=O)COc3ccc(C)nc3[N+](=O)[O-])CC2)c(C)c1", "activity change, negative = cytotoxicity": 7.88},
      {"smiles": "Cn1cc([N+](=O)[O-])c(C(=O)Nc2sc3c(c2C#N)CCC3)n1", "Potency": "2.33 µM (active)"},
      {"smiles": "CN1C(=O)/C(=C/c2ccc(O)c([N+](=O)[O-])c2)N(C)C1=S", "activity change, negative = cytotoxicity": 8.37},
      {"smiles": "O=C(CCN1C(=O)c2ccccc2C1=O)Nc1ccccc1C(F)(F)F", "activity change, negative = cytotoxicity": 11.6},
      {"smiles": "COCCCn1[nH]c2c3c(ccc2c1=O)C(=O)c1ccccc1C3=O", "activity change, negative = cytotoxicity": -20.1},
      {"smiles": "CC1CCc2c(sc(NC(=O)Cn3cnc([N+](=O)[O-])n3)c2C(N)=O)C1", "note": "(stereo unspecified)", "activity change, negative = cytotoxicity": -5.73},
      {"smiles": "O=C(COc1cccnc1[N+](=O)[O-])Nc1ccc2c(c1)OCO2", "activity change, negative = cytotoxicity": 2.74},
      {"smiles": "Cc1ccc(N=c2c([N+](=O)[O-])nn(-c3ccc4c(c3)OCCO4)n2O)cc1F", "activity change, negative = cytotoxicity": 2.9},
      {"smiles": "CC(=O)Nc1ccc(NC(=O)c2c([N+](=O)[O-])cnn2C)cc1", "activity change, negative = cytotoxicity": 13},
      {"smiles": "Cc1ccccc1-c1nc2c(=O)n(C)c(=O)nc-2n(C)n1", "Potency": "3.29 µM (active)"},
      {"smiles": "CC(C)(C)c1ccc2c(c1)OC(C(=O)N/N=C/c1ccc([N+](=O)[O-])o1)CO2", "note": "(stereo unspecified)", "activity change, negative = cytotoxicity": -12.1},
      {"smiles": "CC(C)CC(=O)Nc1ncc([N+](=O)[O-])s1", "activity change, negative = cytotoxicity": 4.4},
      {"smiles": "CC(NC(=O)Cn1cc(Br)c([N+](=O)[O-])n1)c1ccccc1", "note": "(stereo unspecified)", "activity change, negative = cytotoxicity": 19},
      {"smiles": "Cc1cc(C)n(S(=O)(=O)c2ccccc2[N+](=O)[O-])n1", "activity change, negative = cytotoxicity": -7.32},
      {"smiles": "O=C(NN1C(=O)c2ccccc2NC1c1ccc([N+](=O)[O-])o1)c1ccccc1", "note": "(stereo unspecified)", "activity change, negative = cytotoxicity": -1.31},
      {"smiles": "CCOC(=O)c1cc([N+](=O)[O-])sc1NC(=O)CC", "activity change, negative = cytotoxicity": 1.07},
      {"smiles": "COc1cc2nc(N3CCCCC3)nc(NC3CCN(Cc4ccccc4)CC3)c2cc1OC", "Potency": "2.93 µM (active)"},
      {"smiles": "O=[N+]([O-])c1nn(-c2ccc3c(c2)OCCO3)n(O)c1=NC1CCCCCC1", "activity change, negative = cytotoxicity": 1.36},
      {"smiles": "COc1ccc(C(=O)CC(SCC(NC(C)=O)C(=O)O)c2ccc(Cl)cc2)cc1OC", "note": "(stereo unspecified)", "activity change, negative = cytotoxicity": 21.9},
      {"smiles": "CCOC(=O)c1nc(C(=O)NCc2ccc(C)cc2)nc2ccccc12", "activity change, negative = cytotoxicity": 18.3},
      {"smiles": "CC(NC(=O)COc1cccnc1[N+](=O)[O-])c1ccc(Cl)cc1Cl", "note": "(stereo unspecified)", "activity change, negative = cytotoxicity": 8.39},
      {"smiles": "O=C(CNc1ccc2ccccc2c1)N/N=C/c1ccc([N+](=O)[O-])o1", "activity change, negative = cytotoxicity": 19.9},
      {"smiles": "Cn1nc(-c2cccnc2)nc2c(=O)n(C)c(=O)nc1-2", "Potency": "3.69 µM (active)"},
      {"smiles": "Cc1ccc(CCN=c2c([N+](=O)[O-])nn(-c3ccccc3)n2O)cc1", "activity change, negative = cytotoxicity": -4.07},
      {"smiles": "CN(C)c1ccc(/C=C(/NC(=O)c2ccccc2)C(=O)N/N=C/c2ccc([N+](=O)[O-])c(O)c2)cc1", "activity change, negative = cytotoxicity": 9.79},
      {"smiles": "O=[N+]([O-])c1ccc(NCc2ccccc2N2CCC(CO)CC2)nc1", "activity change, negative = cytotoxicity": 0.405},
      {"smiles": "Cc1ccc(CNC(=O)CSc2ccsc2[N+](=O)[O-])cc1", "activity change, negative = cytotoxicity": 11.7},
      {"smiles": "COC(=O)c1cc(NC(=O)c2cc(C(C)(C)C)nn2Cc2ccc(F)cc2)ccc1N1CCOCC1", "activity change, negative = cytotoxicity": 0.619},
      {"smiles": "CCOc1ccc(-c2c(C(=O)N/N=C/c3ccc(C)s3)nnn2-c2nonc2N)cc1", "activity change, negative = cytotoxicity": 11},
      {"smiles": "CC(=O)c1c(COC(=O)c2ccc(F)cc2)nc2ccccc2[n+]1[O-]", "activity change, negative = cytotoxicity": 26.6},
      {"smiles": "CCCCCN=Cc1c(C)[nH]n(-c2nc3ccccc3s2)c1=O", "Potency": "0.329 µM (active)"},
      {"smiles": "O=c1c2ccccc2nc(/C=C/c2ccc([N+](=O)[O-])o2)n1CCCO", "Potency": "3.69 µM (active)"},
      {"smiles": "CN(C)c1ccc(N=Nc2ccccc2C(=O)OCC(=O)N2CCCC2)cc1", "activity change, negative = cytotoxicity": -11.4},
      {"smiles": "O=[N+]([O-])c1cc(S(=O)(=O)Nc2cccc(Cl)c2)ccc1N/N=C/c1ccc(N2CCOCC2)cc1", "activity change, negative = cytotoxicity": 15.7},
      {"smiles": "O=C(COC(=O)c1ccccc1)Nc1ncc([N+](=O)[O-])s1", "activity change, negative = cytotoxicity": 16.8},
      {"smiles": "CCN(CC)C(=O)Cn1cc([N+](=O)[O-])cc1[N+](=O)[O-]", "activity change, negative = cytotoxicity": 6.27},
      {"smiles": "O=C(Nc1ccc2oc(-c3ccccc3F)nc2c1)c1ccc([N+](=O)[O-])o1", "activity change, negative = cytotoxicity": 16.3},
      {"smiles": "CN=c1c([N+](=O)[O-])nn(-c2ccc3c(c2)OCCO3)n1O", "activity change, negative = cytotoxicity": 19.2},
      {"smiles": "COc1ccc(CC(=O)Nc2ncc([N+](=O)[O-])s2)cc1OC", "activity change, negative = cytotoxicity": 7.05}
    ]}
  ]
}
